# Screening data from PubChem BioAssay.
# CCHFV vOTU inh = blocks the CCHF virus ovarian tumor domain protease; inhibition, % at 11.5 µM; AID 651958; 370,000 compounds, 0.55% hits; CCHFV vOTU protease, Pep-AMC fluorescence; in the data active = inhibition above about 30%; note: 0% = vehicle wells with enzyme and 100% = no enzyme wells
# PfHsp40 yeast = restores yeast growth despite PfHsp40 toxicity; S. cerevisiae expressing PfHsp40, growth rescue, ATP luminescence; 340,000 compounds, 0.68% hits; growth rescue, % at 12.5 µM; in the data active = growth rescue above about 28%, passing the limit was not always enough; inconclusive = no clear call, values can overlap the other calls;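 note: yeast W303a lacking pdr1 and pdr3 grown in galactose medium; growth measured after three days at 30 °C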
# Mtb hypoxia rep = inhibitors of hypoxia-regulated fluorescent reporter in Mycobacterium tuberculosis; M. tuberculosis hypoxia-regulated fluorescent reporter, fluorescence; fluorescence inhibition, % (concentration not given with the values); 300,000 compounds, 0.1% hits; in the data active = fluorescence inhibition mostly above about 23%, no sharp cut-off; inactive = mostly below about 17%
# Sa RN4220 lethal = kills Staphylococcus aureus RN4220. inhibition, % (test concentration not listed). S. aureus RN4220 growth, OD600, 16 h. 330,000 compounds, 0.33% hits. AID 1259311; in the data active = inhibition above about 85%;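 note: plate controls were untreated cells for no effect and reference antibiotic for full effect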
# Sa ugtP lethal = growth inhibition of S. aureus ugtP deletion strain | S. aureus RN4220 ugtP deletion, OD600 growth, 16 h | growth inhibition, % (concentration not given with the values) | 330,000 compounds, 0.54% hits | AID 1259309; in the data active = growth inhibition above about 68%;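 note: plate controls were untreated wells for no effect and antibiotic for full effect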
# BH1578 lux ind = inducers of Vibrio cholerae quorum light production without autoinducers | V. cholerae BH1578 lux reporter, luminescence, 6 h | activation, % at 18.7 µM | 350,000 compounds, 0.16% hits; in the data active = activation mostly above about 9.7%, no sharp cut-off; inconclusive = no clear call, values can overlap the other calls; inactive = mostly below about 3.7%
# Starred values were filed as active, the others as inactive; i = inactive; ? = inconclusive; · = no result shown; + = active, no number. Compounds with a hit are over-represented: about 1.7% of the library has one in this group of screens.
SMILES,CCHFV vOTU inh,PfHsp40 yeast,Mtb hypoxia rep,Sa RN4220 lethal,Sa ugtP lethal,BH1578 lux ind
O=C(/C=C/c1ccc(S(=O)(=O)N2CCOCC2)cc1)NCCc1ccc(C(F)(F)F)cc1,10,0,25*,-1,3,i
CC(=O)OCC1=C(C(=O)O)N2C(=O)[C@@H](NC(=O)Cc3cccs3)[C@H]2SC1,2,0,·,99*,99*,0
CCCCNC(=O)C1CC1C(O)C(CO)NC(=O)C(Cc1ccccc1)NC(=O)OC(C)(C)C (stereo not given),·,·,1,3,1,·
Cc1cc(C(=O)NN=C/C(Cl)=C/c2ccccc2)c(C)o1,·,·,3,-6,-7,·
COc1ccc(C(=O)C(CN2CCCC2)c2ccccc2)cc1 (stereo not given),0,1,·,·,·,0
O=c1c2cc(Br)ccc2nc(-c2ccc([N+](=O)[O-])cc2)n1O,-8,160*,3,63,40,-2
Cc1ccc(C(=O)OCc2nnc(-c3ccc(Br)cc3)o2)cc1,-2,27*,8,6,8,0
CC(=O)c1cc2ccc(O)cc2oc1=O,-237,0,·,·,·,-4
CC1C(NC(=O)C(=NOC(C)(C)C(=O)O)c2csc(N)n2)C(=O)N1S(=O)(=O)O (stereo not given),·,·,3,8,4,·
CC(C)(C)P(=O)(NCc1ccccc1)c1ccccc1 (stereo not given),-1,53*,-7,6,10,i
CCCCNC(=S)NN=CC1=CCC2CC1C2(C)C (stereo not given),·,·,0,-2,25,·
N[C@@H]1C[C@H]1c1ccccc1,1,44*,·,·,·,i
Cn1c(=O)c2cc(NCc3ccccc3)nnc2n(C)c1=O,96*,3,3,4,2,4
CCOC(=O)c1nn(-c2ccc(C)cc2)cc1O,2,3,10,7,-6,+
CC(=O)OCCNc1cc(N2CCN(C)CC2)c2noc3c2c1C(=O)c1ccccc1-3,10,2,54*,-3,1,0
CC(C)NC(=O)N(C)CC1Oc2c(NC(=O)c3ccc(-c4nccs4)cc3)cccc2C(=O)N(C(C)CO)CC1C (stereo not given),·,·,6,5,-3,·
CSCC[C@H](N)C(=O)NCC1CCC(C(=O)N[C@@H](Cc2ccccc2)C(=O)O)CC1 (stereo not given in full),·,·,-3,3,8,·
CCOc1ccccc1C=NNC(=O)c1c(C)nc2ccc(Br)cn12,·,·,10,1,1,·
CN(Cc1ccccc1)c1cc2c(c3c1ccn3C)C1CCC2O1 (stereo not given),5,·,·,·,·,·
CN(/N=C/c1cc(Cl)cc(Cl)c1O)C(=S)NC(C)(C)C,0,0,·,·,·,0
Cc1cc(Cl)ccc1C1=CC(=O)CC(c2ccc(F)cc2)C1 (stereo not given),·,·,4,-7,-4,·
N#Cc1ccc(NCC(=O)N2CCN(S(=O)(=O)c3ccccc3)CC2)cc1,12,0,43*,2,1,2
CCc1ccc(OCc2n[nH]c(=S)n2C(C)CCCC(C)C)cc1 (stereo not given),28,57*,-4,2,-3,0
Cc1noc(C)c1C(=O)OCC(=O)Nc1ccc(C(N)=O)cc1,-9,0,5,7,3,0
O=C1NC(=S)SC1=Cc1ccc(N(CCCl)CCCl)cc1,11,-1,19,87*,80,-2
SMILES,CCHFV vOTU inh,PfHsp40 yeast,Mtb hypoxia rep,Sa RN4220 lethal,Sa ugtP lethal,BH1578 lux ind
CCC(=O)N1CCN(c2ccccc2NC(=S)NC(=O)c2cccc([N+](=O)[O-])c2)CC1,4,0,6,5,11,0
Cc1cc(C)c2nc(NNC(=O)c3ccc(S(=O)(=O)N4CCCCC4)cc3)sc2c1,14,0,5,2,-2,0
Cc1cccc(C(=O)NNC(=S)NC(=O)c2ccccc2)c1,4,127*,-16,52,20,-1
O=C(NC(=S)NCc1ccccc1)c1ccccc1F,10,8,12,0,4,i
CSCC[C@H](N)C(=O)NC[C@H]1O[C@@H](n2cnc3c(N)ncnc32)[C@H](O)[C@@H]1O,0,39*,3,3,10,i
O=C(N/N=C/c1ccccn1)c1sc2ccccc2c1Cl,3,199*,·,·,·,1
